# Laboratory results published in the OligoGym collection.
# Target: ADAD1
# Experiment: pooled miR-30 sensor sort-seq; sequence = guide strand
# Settings: shRNA
# Also: reference of the scale not given here.
row,Sequence,sensor-assay potency score (higher = more potent)
1,TTATTCTATTAACACCATCTTT,-0.934
2,TAAACTAATATGAGGTCTGTTG,-1.14
3,TAAGAAGAGACCTTCTTGCTGT,0.614
4,TTGATTTTTCCATCATAGCAGG,-0.926
5,TTGACTAAGTAAAACATTGGAA,-0.221
6,TAAACCGACTTAACATTGCAGC,-0.535
7,TTAGTTGATTAAATCTTTCTTT,0.397
8,TTTAGGACAGTAAACAGTCAGA,-1
9,TCAACTTACATTTAGCTTCTTG,-0.0304
10,TATAGCTACAACCTCATGTTGT,0.156
11,TAGTTATCGTCTTTGTCGCTGG,-0.46

# Target: ADAM18
# Experiment: as above
# Settings: shRNA
row,Sequence,sensor-assay potency score (higher = more potent)
1,TTGATGTACAACATGGTCCAGA,-0.506
2,TATGTGGCTGAACACAAGCTAA,-1.54
3,TTGAACTGGGTAAACATAGTGT,-0.273
4,TCATTTGACTTAATCTTCCGTG,0.722
5,TATGACTGTAATTTACTGCTAA,0.177
6,TAACAGTCAATTTGAACTGGGT,0.214
7,TTATATGCTCAAATCTTGCTGA,-0.162
8,TTTGACTTAATCTTCCGTGGAA,0.749
9,TTCATTATATGTATAAACCAAA,-1.38
10,TATAACAGTCAATTTGAACTGG,0.382
11,TATTCCTTCAGAACCTTCGTGG,0.508
12,TTATACTCTGCATTCTCTCTGT,0.461

# Target: ADAP1
# Experiment: as above
# Settings: shRNA
row,Sequence,sensor-assay potency score (higher = more potent)
1,TTCACCTTGCTGACCTGGGGGA,-0.267
2,TTCTGTCAGCACAAACTTCCGG,-0.508
3,TCGTTCTGTCAGCACAAACTTC,-1.49
4,TCTTTGAAGTACATGAGCCTGC,0.0128
5,TGAAATACTTCAGAGCACCCTC,-0.32
6,ATTTCTGTTGAAATACTTCAGA,-1.12
7,TTCTGTTGAAATACTTCAGAGC,-0.664
8,TCTGTCAGCACAAACTTCCGGC,0.0597
9,AAACAGAAACTTGCGGTCGGGC,-0.903
10,TAGATGAAGATGTTACGGGTGC,-0.0419
11,TAGGGCTCCTGCTTCTCCGGGT,0.35
12,TTGAAGTACATGAGCCTGCGGT,-0.124

# Target: ADCYAP1
# Experiment: as above
# Settings: shRNA
row,Sequence,sensor-assay potency score (higher = more potent)
1,TATCCCATAGACCAGCAGGGCC,-1.32
2,TGTTTGGATAGAACACACGAGC,-1.09
3,TTGTTTATACCTCTTCCCTAGG,-0.956
